IL1B secr inh – inflammasome signaling inhibition, IL-1 beta readout; THP-1 LPS/ATP IL-1B secretion, AlphaLISA, 16 h; active compounds read low; activity change, % at 57.5 µM; hit rate 4.7% among 360,000; AID 743279; in the data active = activity change below about -50%; inconclusive = mostly about -30% to -49%
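THP-1 cells pretreated 1 hr with compounds (up to 57.5 uM final), then stimulated with LPS (250 ng/mL final) plus ATP (1.25 mM final); secreted IL-1B measured by AlphaLISA after 16 hr, decreased signal indicating inhibition.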
TDP1 cell CPT – growth inhibition of DT40 Tdp1-/-;hTDP1 cells with camptothecin (screen for TDP1 inhibitors). hit rate 12% among 420,000. Potency, µM (top dose mostly 46.2 µM), inactives show at the highest dose activity change, negative = growth inhibition, most hits filed as inhibitors. chicken DT40 Tdp1-/-;hTDP1 cells + 20 nM CPT, ATP luminescence, 48 h; also: potency is read from the fitted curve at half-maximal effect; nearly all actives have a fitted effect of over 55% in size
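Chicken DT40 Tdp1-/- cells stably complemented with human TDP1 were seeded at 400 cells/well in medium containing 20 nM camptothecin, exposed to pin-transferred compounds, and grown at 37 °C for at least 48 hr. Viability was read as ATP luminescence.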
TDP1 inh – TDP1 (human) enzyme inhibition; Q9NUW8; recombinant TDP1, AlphaScreen DNA substrate cleavage; Potency, µM (doses to about 130 µM), without a hit: at the top dose activity change, negative = inhibition, hits mostly inhibitors; hit rate 0.28% among 350,000; AID 485290; also: potency is read from the fitted curve at half-maximal effect; nearly all actives have a fitted effect of over 40% in size
Target sequence (Q9NUW8 whole entry, looked up): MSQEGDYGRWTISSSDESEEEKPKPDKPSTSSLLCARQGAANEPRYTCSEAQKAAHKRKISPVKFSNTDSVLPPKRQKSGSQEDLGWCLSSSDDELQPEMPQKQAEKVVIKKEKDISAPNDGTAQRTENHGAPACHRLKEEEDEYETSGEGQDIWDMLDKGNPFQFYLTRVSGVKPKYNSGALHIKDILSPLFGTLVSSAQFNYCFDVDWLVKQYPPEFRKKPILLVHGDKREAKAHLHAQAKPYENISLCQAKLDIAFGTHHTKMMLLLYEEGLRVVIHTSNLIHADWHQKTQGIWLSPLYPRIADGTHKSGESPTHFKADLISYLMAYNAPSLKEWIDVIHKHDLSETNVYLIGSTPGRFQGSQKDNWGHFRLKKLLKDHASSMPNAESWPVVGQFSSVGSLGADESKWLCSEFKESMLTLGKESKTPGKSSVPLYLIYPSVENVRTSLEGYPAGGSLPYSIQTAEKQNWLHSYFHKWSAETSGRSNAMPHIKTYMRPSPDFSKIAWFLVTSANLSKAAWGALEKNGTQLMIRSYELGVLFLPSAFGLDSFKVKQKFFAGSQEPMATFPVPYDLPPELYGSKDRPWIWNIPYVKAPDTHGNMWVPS
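Tdp1 1 nM final; 15 min RT w/ cpd; substrate 15 nM, 5 min; beads 10 ug/ml, 10 min; AlphaScreen read. Neg ctrl: no enzyme.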
DT40 TDP1 no CPT – qHTS for Inhibitors of human tyrosyl-DNA phosphodiesterase 1 (TDP1): qHTS in cells in absence of CPT | DT40 Tdp1-/- hTDP1 cells, no CPT, ATP luminescence, 48 h | hit rate 15% among 420,000 | Potency, µM (titrated, usually from 46.2 µM), for inactives: at the top dose activity change, negative = growth inhibition, most hits filed as inhibitors; also: potency is read from the fitted curve at half-maximal effect; nearly all actives have a fitted effect of over 55% in size
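Chicken DT40 Tdp1-/- cells stably complemented with human TDP1 were seeded at 400 cells/well with DMSO in place of 20 nM camptothecin. After compound pinning, cells grew at least 48 hr at 37 °C; viability read by CellTiter-Glo luminescence.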
Giardia killer – kills Giardia lamblia; Giardia lamblia trophozoite viability; activity change, % at 7.66 µM, hits read low; hit rate 0.15% among 340,000; in the data active = activity change below about -80%; inconclusive = between about -30% and that limit;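 also: parasites exposed to compound for two days anaerobically before the ATP read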
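Each well holds 100 Giardia trophozoites and compound. After two days (48 hrs) at 37 deg C in anaerobic conditions, ATP is quantified by luminescence.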
ELG1 repair inh – inhibitors of ELG1-dependent DNA repair in HEK293T cells; HEK293T ELG1-luciferase reporter, luminescence, 16 h; DNA damage induced by 5-fluorouridine; Potency, µM (highest dose often 46.1 µM), without a hit: top-dose activity change, negative = inhibition, hits mostly inhibitors; hit rate 2.3% among 330,000; also: potency is read from the fitted curve at half-maximal effect; nearly all actives have a fitted effect of over 55% in size
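5-Fluorouridine DNA damage + compound/DMSO, 2,000 cells/well, 16 h, 37 °C/5% CO2. ONE-Glo, 30 min RT, luminescence. Readout = decrease in reporter signal.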
Numbers without * were called inactive; u = inconclusive; x = no result shown; [ ] = another dose, or the depositor's remark. In the library only some 19% were active in any assay of this set; here they are far more common. Unless noted, calls follow the shape of the dose curve; as a rule, active = well fitted curve in the direction sought with a large enough effect; inconclusive = small, poorly fitted or top-dose-only effect, or another doubt; inactive = no such curve, though single readings can be large; an effect the other way counts as inactive or inconclusive. % is scaled to controls: 0 for no effect and ±100 for the full control effect.

SMILES | IL1B secr inh | TDP1 cell CPT | TDP1 inh | DT40 TDP1 no CPT | Giardia killer | ELG1 repair inh
CN(Cc1ccccc1)C(=O)C1CCN(S(=O)(=O)c2ccc3c(c2)oc(=O)n3C)CC1 | x | -21% | -1% | -11% | x | x
CC(C)N(C(=O)[C@H]1C[C@H](CC(=O)NCCN2CCOCC2)C(=O)N2CCc3c([nH]c4cc(-c5ccco5)ccc34)[C@]12C)C(C)C | u | u | 5%[56.1 µM] | u | -10 | 7%
O=C(NNC(=O)c1ccccc1-c1ccccc1C(=O)O)c1ccccc1 | -3 | 2% | -3% | 11% | 22 | 12%
CCOC(=O)C1CCN(C(=O)Cn2nc(C)n3nc(-c4ccc(OC)cc4)cc3c2=O)CC1 | 9 | 23µM* | 0% | 21µM* | -3 | u
CC(=O)Nc1cc(-c2ccc(CO)cc2)cn2c(-c3ccc(F)c(Cl)c3)cnc12 | -28 | u | x | u | x | x
O=S(=O)(Cc1cc(Cl)nc(-c2ccncc2)n1)c1ccccc1 | -97* | u | 1% | u | -18 | -5%
COc1ccc(Cl)cc1NC(=O)Cn1c(=O)n(Cc2ccco2)c(=O)c2ccc(C(=O)NC3CCCC3)cc21 | x | -8% | 2% | -11% | x | x
CN(C(=O)CSc1nc(-c2ccccc2)cn1N)C(c1ccccc1)c1ccccc1 | u | 21µM* | 2% | 26µM* | 2 | u
O=C(Cc1cccs1)N1CCN(S(=O)(=O)c2cc(Cl)ccc2Cl)CC1 | -3 | 2% | x | 3% | -9 | 13%
Cc1ccc(-c2nc3ccccc3c(C(=O)NCc3cccs3)c2C)cc1 | -8 | 21µM* | -2% | u | -16 | u
CCN(CC)c1cc(C)c2cc(NC(=O)c3ccc(F)cc3Cl)ccc2n1 | x | u | 0% | u | x | x
COC(=O)C1=C(O)/C(=C\c2cc(C)n(-c3ccccc3F)c2C)N=C1C | 29 | -19% | 6% | -23% | 16 | -3%
CCOC(=O)c1ccc(NC(=O)CSc2nc3cccnc3n2C)cc1 | -19 | u | 9% | 21µM* | -7 | u
Cc1ccc(-c2noc(CCC(=O)NC3CCN(Cc4ccccc4)CC3)n2)cc1 | u | 13µM* | 2% | u | -2 | u
COc1cc2nc(NC3CCN(Cc4ccccc4)CC3)nc(N3CCCN(C)CC3)c2cc1OC | x | 5µM* | x | 5µM* | x | x
CC(C)(C)c1ccc(NC(=O)c2cc(C3CCCN(S(=O)(=O)c4cccc5cccnc45)C3)on2)cc1 (centres undefined) | 39 | 23µM* | x | 12µM* | x | x
CCN(CC)S(=O)(=O)c1cccc(-c2cn3cc(C)ccc3n2)c1 | -22 | 21µM* | 2% | 18µM* | 2 | u
COCCNC(=S)N/N=C(\C)c1ccc(OC(F)F)cc1 | -11 | 16µM* | x | 3% | -23 | 0%
CCOc1ccc(-c2noc(CSc3nnc(-c4ccccc4)n3-c3ccccc3)n2)cc1 | x | 21µM* | 5% | 12µM* | x | x
CSc1ccc(CN2CCC(C)(Oc3cccc(F)c3)C2)cc1 (centres undefined) | 21 | u | x | u | x | x
Cn1c(=O)c2c(nc(Br)n2CCc2ccccc2)n(C)c1=O | -2 | u | 1% | u | -4 | u
CN(C)CCNc1oc(-c2ccc(COc3ccc(Cl)cc3)o2)nc1C#N | x | 16µM* | 5% | 8.2µM* | x | x
Cc1ccc(N2CC(NC(=O)c3cccc(Cl)c3)CC2=O)cc1C (centres undefined) | x | u | 0% | u | x | x
CCCc1ccc2oc(C(=O)NCCc3cnn(C)c3)c(C)c2c1 | 3 | 16µM* | 2% | 16µM* | 19 | u
CC1(c2ccc([N+](=O)[O-])cc2)NC(=O)NC1=O (centres undefined) | 6 | 24% | 4% | 16% | -3 | -8%
SMILES | IL1B secr inh | TDP1 cell CPT | TDP1 inh | DT40 TDP1 no CPT | Giardia killer | ELG1 repair inh
Cc1ccc(C(=O)Nc2ccccc2N2CCN(C(=O)C(C)C)CC2)cc1C | -22 | u | -3% | 13µM* | 13 | 0%
CCN1CCC(N[C@H]2C[C@@H](C(=O)NC)N(Cc3cccc4ccccc34)C2)CC1 | x | -8%[9.04 µM] | x | u | x | x
O=C(Nc1cc([N+](=O)[O-])ccc1O)c1ccc2c(c1)C(=O)N(Cc1ccco1)C2=O | 30 | -14% | 2% | 5% | -26 | u
CCOC(=O)c1c(-c2ccc(OC)c(OC)c2)csc1NC(=O)c1ccc(F)cc1 | x | u | 0% | u | x | x
CC(=O)NC(CCC(=O)O)C(=O)O (centres undefined) | -5 | 0% | -7% | 3% | 5 | x
Cc1ccc(-n2ncc3c(Nc4ccc(Oc5ccccc5)cc4)ncnc32)c(C)c1 | x | 16µM* | 0% | 23µM* | x | x
COc1ccc2c(c1OC)OCC2C (centres undefined) | 14 | u | x | 18µM* | -2 | x
CCN(CC)CCN1C(=O)C(=O)/C(=C(/O)c2ccc(S(=O)(=O)N3CCOCC3)cc2)C1c1ccc(C(C)(C)C)cc1 (centres undefined) | -11 | 3% | 12% | -4% | -8 | 8%
O=C(c1ccccc1)n1nc(-c2ccco2)nc1NCc1ccccc1Cl | x | 1% | 6% | -6% | x | x
COc1ccccc1NC(=O)Nc1ccccc1Br | -14 | 18µM* | 0% | u | -9 | 9%
Cc1cc(OC(C)C(=O)N2CCN(c3ccccc3)CC2)c2c(C)c(C)c(=O)oc2c1 (centres undefined) | -3 | u | 3% | 29µM* | 36 | 16µM*
CCN(CC)c1ccc(-c2nn3c(-c4ccccc4OC)nnc3s2)cc1 | 0 | 1.3µM* | -3% | 1.2µM* | 1 | u
COc1ccc(S(=O)(=O)N2CCOCC2)cc1NC(=O)CCc1cc(OC)c(OC)c(OC)c1 | -24 | 1% | 1% | 13% | 23 | u
O=C(Nc1ccc2c(c1)OCO2)N1CCN(c2cccc(C(F)(F)F)c2)CC1 | -25 | 9.2µM* | 2% | 21µM* | -2 | -7%
COc1cccc(C(=O)Nc2ccc3nc(SCc4ccc(C)cc4)sc3c2)c1 | x | 16µM* | -1% | 16µM* | x | x
COc1ccccc1NS(=O)(=O)c1ccc(C)c(NS(=O)(=O)c2cc(NC(C)=O)ccc2OC)c1 | 16 | -4% | x | u | -16 | x
CCOC(=O)c1ccc(S(=O)(=O)N2CCC(C(=O)N3CCN(c4ccccc4OC)CC3)CC2)cc1 | -85* | u | x | -80% | -4 | x
Cc1ccc2nc(NCc3ccccc3)c3nncn3c2c1 | x | 8% | -2% | -1% | x | x
CCOc1cc(N2CCOCC2)c(OCC)cc1NC(=O)c1cc(C)cc(C)c1 | -7 | 13µM* | 3% | 12µM* | -15 | u
O=C(Nc1ccccc1)n1ccc(-c2ccc(-n3ccnc3)cc2)n1 | x | x | 6% | x | x | u
CCn1nc(C)c2c(-c3ccccc3)cc(=O)n(C(C)C(=O)Nc3ccc(OC)c(OC)c3)c21 (centres undefined) | x | 10µM* | 1% | 16µM* | x | x
Cc1coc(NC(=O)CSc2nc(-c3ccc(Cl)cc3)cc(C(F)(F)F)c2C#N)n1 | 43 | 21µM* | -4% | u | -7 | 3%

Screening results as filed in PubChem BioAssay.
